Assay results from PubChem BioAssay (NCI).
Compounds without any hit were thinned out: in the full panel of roughly 79,000, 15% have a hit. A number with no mark means an inactive call. The source made the active and inactive calls. No stated cut-off is given here; in the data, active means growth inhibition above about 70%; inactive means the rest.

Assays:
[1] = NCI Yeast Anticancer Drug Screen. Data for the wt1 strain (AID 149);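 further: 0% = growth of vehicle-treated wt1 cultures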; details: S. cerevisiae wt1 strain (SPY 50644) growth inhibition, hits give high values
How it was run: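 Readout: yeast growth inhibition, normalised to vehicle controls, in the wt1 strain exposed to test compounds.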

[2] = NCI Yeast Anticancer Drug Screen. Data for the rad50EPP+ strain (AID 151);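 further: 0% = growth of vehicle-treated control cultures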; details: S. cerevisiae rad50 mutant strain, hits give high values
How it was run: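 Exposing the rad50EPP+ strain to each compound, growth was compared with vehicle-only cultures to give inhibition.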

[3] = NCI Yeast Anticancer Drug Screen. Data for the mgt1 strain (AID 153); details: S. cerevisiae mgt1 mutant growth inhibition, hits give high values
How it was run: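 Genetically defined yeast (mgt1) treated with compound; inhibition of growth expressed against vehicle-treated controls.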

[4] = NCI Yeast Anticancer Drug Screen. Data for the rad50 strain (AID 155);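 further: 0% = growth of vehicle-only cultures of the same strain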; details: S. cerevisiae rad50 strain growth inhibition, hits give high values
How it was run: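 Compounds were tested on a yeast strain with an engineered DNA damage repair alteration; the reported value is growth inhibition normalised to vehicle treatment.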

[5] = NCI Yeast Anticancer Drug Screen. Data for the mec2-1 strain (AID 157); details: S. cerevisiae mec2-1 strain, hits give high values
How it was run: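 Readout is yeast growth inhibition, normalised to vehicle-treated controls, in the mec2-1 strain exposed to compound.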

[6] = NCI Yeast Anticancer Drug Screen. Data for the rad14 strain (AID 159);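 further: 0% = growth of vehicle-treated control cultures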; details: S. cerevisiae rad14 strain growth inhibition, hits give high values
How it was run: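 Compound-treated yeast with a defined DNA-repair lesion; growth inhibition normalised to vehicle-treated cultures.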

[7] = NCI Yeast Anticancer Drug Screen. Data for the sgs1 mgt1 strain (AID 161);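 further: 0% = growth of cultures given vehicle only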; details: S. cerevisiae sgs1 mgt1 strain, hits give high values
How it was run: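 Growth of a repair-deficient yeast mutant was monitored after compound treatment and expressed as inhibition relative to vehicle-treated cultures.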

[8] = NCI Yeast Anticancer Drug Screen. Data for the CLN2oe strain (AID 163);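 further: 0% = growth of vehicle-only control cultures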; details: S. cerevisiae CLN2oe strain, hits give high values
How it was run: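 Values reflect how much compound exposure reduced yeast growth, referenced to vehicle-exposed cells. Assay organism is a strain with a defined genetic change affecting cell-cycle control.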

[9] = NCI Yeast Anticancer Drug Screen. Data for the cln2 rad14 strain (AID 165);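 further: 0% = growth equal to vehicle treated cultures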; details: S. cerevisiae cln2 rad14 strain, hits give high values
How it was run: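 Relative to vehicle controls, growth inhibition of compound-treated cln2 rad14 yeast was recorded.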

[10] = NCI Yeast Anticancer Drug Screen. Data for the bub3 strain (AID 167); details: S. cerevisiae bub3 mutant strain, hits give high values
How it was run: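 Growth of a checkpoint-deficient yeast mutant is measured after compound exposure. Values represent inhibition relative to vehicle.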

[11] = NCI Yeast Anticancer Drug Screen. Data for the wt2 strain (AID 169);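 further: 0% = growth of vehicle-treated yeast cultures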; details: S. cerevisiae wt2 strain growth inhibition, hits give high values
How it was run: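 Values express reduction in yeast growth under compound treatment, referenced to vehicle-treated cells.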

[12] = NCI Yeast Anticancer Drug Screen. Data for the mlh1 strain (AID 171);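 further: 0% = growth of vehicle-treated control cultures of the same strain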; details: S. cerevisiae mlh1 strain growth inhibition, hits give high values
How it was run: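 Steps: expose the defined-mutant yeast strain to compound; expose a parallel culture to vehicle; measure growth; express compound effect as inhibition relative to the vehicle culture.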

[13] = NCI Yeast Anticancer Drug Screen. Data for the mlh1 rad18 strain (AID 175); details: S. cerevisiae mlh1 rad18 strain growth inhibition, hits give high values
How it was run: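 Test agents were incubated with a yeast strain of defined genotype (DNA damage repair defect). Inhibition of growth was derived by comparison with vehicle-exposed cultures.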

[14] = NCI Yeast Anticancer Drug Screen. Data for the rad18 strain (AID 177); details: S. cerevisiae rad18 mutant growth inhibition, hits give high values
How it was run: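 A genetically defined yeast mutant impaired in DNA damage repair was treated with test compounds, then its growth was measured against cultures receiving vehicle alone.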

[15] = NCI Yeast Anticancer Drug Screen. Data for the sgs1 strain (AID 173);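 further: 0% = growth of vehicle-only control cultures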; details: S. cerevisiae sgs1 mutant, hits give high values
How it was run: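 Treat defined-mutant yeast with compound; measure growth; calculate inhibition relative to vehicle-treated cells.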

[16] = at 5.0 µM (retest, dose inferred, filed as 0.5)
[17] = at 50.0 µM (retest, dose inferred, filed as 5.0)

Work on `CC1C(c2ccccc2)SC(=N)N1C` (stereo not drawn) yielded a growth inhibition ([1]; at 1.2 µM) of -1%, a growth inhibition ([1]; at 3.7 µM) of -1% and a growth inhibition ([1]; at 11.0 µM) of -2%. The growth inhibition ([1]; at 33.0 µM) was -1%, the growth inhibition ([1]; at 100.0 µM) was -1% and the growth inhibition ([2]; at 1.2 µM) was -2%. It also gave a growth inhibition ([2]; at 3.7 µM) of -2%, a growth inhibition ([2]; at 11.0 µM) of -2% and a growth inhibition ([2]; at 33.0 µM) of 0%. For the same compound, the growth inhibition ([2]; at 100.0 µM) was -1%, the growth inhibition ([3]; at 1.2 µM) was -1% and the growth inhibition ([3]; at 3.7 µM) was 0%. The growth inhibition ([3]; at 11.0 µM) was 0%, the growth inhibition ([3]; at 33.0 µM) was -1% and the growth inhibition ([3]; at 100.0 µM) was -1%. For the same compound, the growth inhibition ([4]; at 1.2 µM) was -2%, the growth inhibition ([4]; at 3.7 µM) was -46% and the growth inhibition [4, 16] was 0%. It also gave a growth inhibition ([4]; at 11.0 µM) of -55%, a growth inhibition ([4]; at 33.0 µM) of -4% and a growth inhibition [4, 17] of 51%. The growth inhibition ([4]; at 50.0 µM) was -19.9%, the growth inhibition ([4]; at 100.0 µM) was -4% and the growth inhibition ([5]; at 1.2 µM) was 0%. The growth inhibition ([5]; at 3.7 µM) was -1%, the growth inhibition [5, 16] was 6% and the growth inhibition ([5]; at 11.0 µM) was -1%. It also gave a growth inhibition ([5]; at 33.0 µM) of -1%, a growth inhibition [5, 17] of 46% and a growth inhibition ([5]; at 50.0 µM) of -5.6%. For the same compound, the growth inhibition ([5]; at 100.0 µM) was -1%, the growth inhibition ([6]; at 1.2 µM) was 1% and the growth inhibition ([6]; at 3.7 µM) was 2%. It also gave a growth inhibition ([6]; at 11.0 µM) of 2%, a growth inhibition ([6]; at 33.0 µM) of 3% and a growth inhibition ([6]; at 100.0 µM) of 2%. For the same compound, the growth inhibition [7, 16] was 12%, the growth inhibition [7, 17] was 54% and the growth inhibition ([7]; at 50.0 µM) was -5.35%. The growth inhibition ([8]; at 1.2 µM) was 4%, the growth inhibition ([8]; at 3.7 µM) was 1% and the growth inhibition ([8]; at 11.0 µM) was 4%. The growth inhibition ([8]; at 33.0 µM) was 4%, the growth inhibition ([8]; at 100.0 µM) was -2% and the growth inhibition [9, 16] was 1%. For the same compound, the growth inhibition [9, 17] was 56%, the growth inhibition ([9]; at 50.0 µM) was 23.4% and the growth inhibition ([10]; at 1.2 µM) was -3%. For the same compound, the growth inhibition ([10]; at 3.7 µM) was -2%, the growth inhibition [10, 16] was -2% and the growth inhibition ([10]; at 11.0 µM) was -3%. It also gave a growth inhibition ([10]; at 33.0 µM) of -3%, a growth inhibition [10, 17] of -7% and a growth inhibition ([10]; at 50.0 µM) of -4.4%. The growth inhibition ([10]; at 100.0 µM) was 0%, the growth inhibition ([11]; at 1.2 µM) was 1% and the growth inhibition ([11]; at 3.7 µM) was 8%. For the same compound, the growth inhibition ([11]; at 11.0 µM) was 0%, the growth inhibition ([11]; at 33.0 µM) was 0% and the growth inhibition ([11]; at 100.0 µM) was 0%. The growth inhibition ([12]; at 1.2 µM) was -1%, the growth inhibition ([12]; at 3.7 µM) was -2% and the growth inhibition ([12]; at 11.0 µM) was 0%. It also gave a growth inhibition ([12]; at 33.0 µM) of -1%, a growth inhibition ([12]; at 100.0 µM) of -1% and a growth inhibition [13, 16] of 6%. It also gave a growth inhibition [13, 17] of 52%, a growth inhibition ([13]; at 50.0 µM) of -18.4% and a growth inhibition ([14]; at 1.2 µM) of -1%. For the same compound, the growth inhibition ([14]; at 3.7 µM) was 1%, the growth inhibition ([14]; at 11.0 µM) was -2% and the growth inhibition ([14]; at 33.0 µM) was -3%. The growth inhibition ([14]; at 100.0 µM) was -4%.
Work on `CCN(CC)CCNc1ccc2nc(C)n3c4ccc(O)cc4c(=O)c1c23` yielded a growth inhibition ([1]; at 1.2 µM) of -2%, a growth inhibition ([1]; at 3.7 µM) of -4% and a growth inhibition ([1]; at 11.0 µM) of -2%. The growth inhibition ([1]; at 33.0 µM) was 0%, the growth inhibition ([1]; at 100.0 µM) was 2% and the growth inhibition ([2]; at 1.2 µM) was 5%. The growth inhibition ([2]; at 3.7 µM) was 15%, the growth inhibition ([2]; at 11.0 µM) was 24% and the growth inhibition ([2]; at 33.0 µM) was 38%. The growth inhibition ([2]; at 100.0 µM) was 39%, the growth inhibition ([3]; at 1.2 µM) was 3% and the growth inhibition ([3]; at 3.7 µM) was 0%. For the same compound, the growth inhibition ([3]; at 11.0 µM) was 3%, the growth inhibition ([3]; at 33.0 µM) was 1% and the growth inhibition ([3]; at 100.0 µM) was 2%. The growth inhibition ([4]; at 1.2 µM) was 42%, the growth inhibition ([4]; at 3.7 µM) was 73% (active) and the growth inhibition [4, 16] was 91% (active). The growth inhibition ([4]; at 11.0 µM) was 84% (active), the growth inhibition ([4]; at 33.0 µM) was 91% (active) and the growth inhibition [4, 17] was 91% (active). For the same compound, the growth inhibition ([4]; at 50.0 µM) was -0.45%, the growth inhibition ([4]; at 100.0 µM) was 92% (active) and the growth inhibition ([5]; at 1.2 µM) was -1%. The growth inhibition ([5]; at 3.7 µM) was 10%, the growth inhibition [5, 16] was 15% and the growth inhibition ([5]; at 11.0 µM) was 3%. The growth inhibition ([5]; at 33.0 µM) was 14%, the growth inhibition [5, 17] was 15% and the growth inhibition ([5]; at 50.0 µM) was 26.9%. It also gave a growth inhibition ([5]; at 100.0 µM) of 28%, a growth inhibition [7, 16] of 18% and a growth inhibition [7, 17] of 18%. It also gave a growth inhibition ([7]; at 50.0 µM) of 0.15%, a growth inhibition ([8]; at 1.2 µM) of -1% and a growth inhibition ([8]; at 3.7 µM) of 2%. The growth inhibition ([8]; at 11.0 µM) was -1%, the growth inhibition ([8]; at 33.0 µM) was 3% and the growth inhibition ([8]; at 100.0 µM) was -2%. The growth inhibition ([10]; at 1.2 µM) was -3%, the growth inhibition ([10]; at 3.7 µM) was -19% and the growth inhibition [10, 16] was 39%. For the same compound, the growth inhibition ([10]; at 11.0 µM) was -1%, the growth inhibition ([10]; at 33.0 µM) was -5% and the growth inhibition [10, 17] was 39%. It also gave a growth inhibition ([10]; at 50.0 µM) of -3.85%, a growth inhibition ([10]; at 100.0 µM) of 3% and a growth inhibition ([11]; at 1.2 µM) of 0%. It also gave a growth inhibition ([11]; at 3.7 µM) of 1%, a growth inhibition ([11]; at 11.0 µM) of 0% and a growth inhibition ([11]; at 33.0 µM) of 1%. It also gave a growth inhibition ([11]; at 100.0 µM) of 5%, a growth inhibition ([12]; at 1.2 µM) of 2% and a growth inhibition ([12]; at 3.7 µM) of 3%. For the same compound, the growth inhibition ([12]; at 11.0 µM) was -6%, the growth inhibition ([12]; at 33.0 µM) was 2% and the growth inhibition ([12]; at 100.0 µM) was 22%. For the same compound, the growth inhibition ([15]; at 1.2 µM) was 0%, the growth inhibition ([15]; at 3.7 µM) was -1% and the growth inhibition ([15]; at 11.0 µM) was 1%. The growth inhibition ([15]; at 33.0 µM) was 4%, the growth inhibition ([15]; at 100.0 µM) was 5% and the growth inhibition [13, 16] was 6%. For the same compound, the growth inhibition [13, 17] was 6%, the growth inhibition ([13]; at 50.0 µM) was 78.4% (active) and the growth inhibition ([14]; at 1.2 µM) was 0%. For the same compound, the growth inhibition ([14]; at 3.7 µM) was 0%, the growth inhibition ([14]; at 11.0 µM) was -4% and the growth inhibition ([14]; at 33.0 µM) was -13%. It also gave a growth inhibition ([14]; at 100.0 µM) of -22%.
